RTF Ca sens act – cardiac RTF calcium sensitivity activators, primary screen, biochemical, IANBD-TnC fluorescence, EC20 calcium | 340,000 compounds, 0.24% hits | IANBD-labeled TnC RTF fluorescence at EC20 calcium; 0% EC20 calcium, 100% full calcium | activation, % at 7.2 µM;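 active = activation above the mean over all tested compounds plus 3 SD, cut at about 30% in these data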;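 note: rise in fluorescence read as greater calcium sensitivity of cardiac thin filaments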
Myeloid diff MLP – induction of myeloid progenitor differentiation, primary screen, cell-based, flow cytometry, MLPCN library | calls only at 10 µM | AID 624256, 2012 | ER-HoxA9 myeloid progenitors, lysozyme-GFP differentiation | 360,000 compounds, 1% hits;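 active = normalized GFP-positive differentiation at or above the plate's own cutoff, the solvent-only control mean plus 3 SD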;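 note: cells exposed to compound for four days before flow analysis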
CRFR2-BP ag – agonists of CRF-BP/CRF-R2 complex, primary screen, cell-based, HEK293, calcium dye fluorescence, uHTS; AID 588473, 2011; activation, % at 13.2 µM; CRF-binding protein / CRF receptor 2 complex (human); 350,000 compounds, 0.46% hits; calcium dye fluorescence (FLIPR); percent of saturating CRF peptide response;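 active = activation of at least 50%, plus an integration ratio under a set limit after plate pattern correction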
CRFBP-R2 block – antagonists of CRF-BP/CRF-R2 complex, primary screen, cell-based, HEK293, calcium dye fluorescence, uHTS. CRF-induced calcium fluorescence. inhibition, % at 11.8 µM. 350,000 compounds, 0.59% hits;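 active = inhibition of the ligand-induced calcium signal above about 50% at the single tested concentration, limit read from the data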
RTF Ca sens inh – cardiac RTF calcium sensitivity inhibitors, primary screen, biochemical, IANBD-TnC fluorescence, EC70 calcium | Troponin I, cardiac muscle (Homo sapiens) + Troponin T, cardiac muscle (Homo sapiens) + … | IANBD-labeled cardiac RTF, Ca2+ fluorescence | inhibition, % at 7.15 µM | 340,000 compounds, 0.12% hits;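 active = inhibition above the mean inhibition of all tested compounds plus 3 SD, cut at about 17% in these data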;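 note: assay run at fixed EC70 calcium of 1.6 mM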
Of the large screens only hits and unclear results are named; the others gave an inactive call. Sampled rows, rich in hits. Any-hit rate of the full collection: about 2.2%.

C=CCOn1c(C)c(C(C)=O)c2c3nonc3ccc21	none
COc1ccccc1C(=O)Nc1ccnn1C1CCN(C/C=C/c2ccc(F)cc2)CC1	Myeloid diff MLP active
Cc1cc(NCCCN2CCOCC2)n2nc(C)c(-c3ccccc3)c2n1	Myeloid diff MLP active
CCOC(=O)c1cc(C)sc1NC(=O)CCC(=O)O	CRFBP-R2 block 59
N#CC1=C(N)Oc2cc(N)ccc2C1c1cccc(F)c1 (stereo not drawn)	Myeloid diff MLP inconclusive
Cc1ccc(S(=O)(=O)c2nc(S(C)(=O)=O)sc2N2CCC3(CC2)OCCO3)cc1	none
Cc1ccc(-c2noc(CN3CCC(C(N)=O)CC3)n2)cc1	CRFR2-BP ag 51
O=C(CCCN1C(=O)/C(=C\c2cccs2)SC1=S)Nc1cccc(C(=O)O)c1	none
Cc1ccc(-c2ccc(SCC(=O)NCC3CCCO3)nn2)cc1 (stereo not drawn)	CRFBP-R2 block 83
CN1CCC(N(C)C(=O)CCc2nc3ccccc3c(=O)[nH]2)CC1	none
COc1ccc(CNC(=O)/C=C/[C@H]2O[C@@H](n3ccc(=O)[nH]c3=O)[C@H](O)[C@@H]2O)cc1	none (no result: RTF Ca sens act, CRFR2-BP ag, CRFBP-R2 block, RTF Ca sens inh)
O=c1cc(-c2ccccc2)ss1	CRFBP-R2 block 90
CCOC(=O)/C=c1/s/c(=C/c2ccc3cc(OC)ccc3c2)c(=O)n1CC(=O)NCC1CCCO1 (stereo not drawn)	CRFR2-BP ag 79.2
COc1cc(NC(=O)Cn2cnc3c(OCc4ccccc4)ncnc32)cc(OC)c1OC	none
CC(C)(C)c1ccc(C(=O)NC(=S)NNC(=O)c2cccs2)cc1	CRFR2-BP ag 290
CC(C)Cn1cc(C(=O)N2CCC(C)CC2)c2c3ccccc3n(C)c2c1=O	CRFBP-R2 block 50
CCOc1ccc(NC(=O)Nc2cc(C)ccc2F)cc1	CRFBP-R2 block 66
O=C(Nc1ccc2c3c(cccc13)CC2)c1ccco1	Myeloid diff MLP active
O=C(Nc1ccc(Cn2cccn2)cc1)c1ccc(COc2ccc(Br)cc2)cc1	none
CCN1/C(=C/C=C/c2oc3ccc4ccccc4c3[n+]2CC)Oc2ccc3ccccc3c21	CRFR2-BP ag 153.3 (no result: RTF Ca sens act, Myeloid diff MLP, RTF Ca sens inh)
COc1cc(C2NC(=O)NC3=C2C(=O)OC3)cc(OC)c1OC (stereo not drawn)	none
CC(C)(C)c1cc[n+](-c2[nH]c(=O)sc2/C=N/NC(=O)c2ccccc2[O-])cc1	none
Cc1nn(CC(=O)NC(C)C(C)C)c(C)c1S(=O)(=O)N1CCCCC1 (stereo not drawn)	none
CCCCC(=O)c1c(O)c2ccccc2oc1=O	none
O=c1[nH]c(-[n+]2ccccc2)c(/C=N/NC([S-])=Nc2ccccc2)s1	none
CN1CCN(NC(=O)c2cccc(C(F)(F)F)c2)CC1	none
N=C1/C(=C\c2coc3ccccc3c2=O)C(=O)N=C2SC=CN12	RTF Ca sens act 81, CRFR2-BP ag 181
CCc1nc2ccc(C(=O)NCCc3ccc(OC)c(OC)c3)cc2nc1CC	none
NS(=O)(=O)c1ccc(CNC(=S)Nc2ccc(F)c(Cl)c2)cc1	none
O=C(Nc1cccc2ncccc12)c1ccc2c(c1)OCCO2	CRFR2-BP ag 57.0
CCOc1nc(C)ccc1-c1noc(-c2ccco2)n1	none
Cc1nnc(SCCn2c(N3CCC(C)CC3)nc3c2c(=O)[nH]c(=O)n3C)s1	Myeloid diff MLP active
O=C(COC(=O)[C@H](Cc1ccccc1)NC(=O)c1ccco1)Nc1ccccc1	none
COc1cc(/C=C/c2cc(OC(C)=O)c3ccccc3n2)c(OC(C)=O)c([N+](=O)[O-])c1	none
COc1ccc(C=Nc2cccc3c(=O)[nH][nH]c(=O)c23)c2ccccc12	none

Screening data deposited in PubChem BioAssay by several laboratories.
